Data on 34 compounds can be found in ChEMBL document CHEMBL1961873, “Compounds: GSK PKIS; Assays: Nanosyn kinase panel” (2012).

The first experiment deals with Non-receptor tyrosine-protein kinase TYK2 (Homo sapiens) (UniProt P29597). The following applies: at 0.1 µM.
Sequence of Non-receptor tyrosine-protein kinase TYK2 (Homo sapiens) (P29597 whole entry): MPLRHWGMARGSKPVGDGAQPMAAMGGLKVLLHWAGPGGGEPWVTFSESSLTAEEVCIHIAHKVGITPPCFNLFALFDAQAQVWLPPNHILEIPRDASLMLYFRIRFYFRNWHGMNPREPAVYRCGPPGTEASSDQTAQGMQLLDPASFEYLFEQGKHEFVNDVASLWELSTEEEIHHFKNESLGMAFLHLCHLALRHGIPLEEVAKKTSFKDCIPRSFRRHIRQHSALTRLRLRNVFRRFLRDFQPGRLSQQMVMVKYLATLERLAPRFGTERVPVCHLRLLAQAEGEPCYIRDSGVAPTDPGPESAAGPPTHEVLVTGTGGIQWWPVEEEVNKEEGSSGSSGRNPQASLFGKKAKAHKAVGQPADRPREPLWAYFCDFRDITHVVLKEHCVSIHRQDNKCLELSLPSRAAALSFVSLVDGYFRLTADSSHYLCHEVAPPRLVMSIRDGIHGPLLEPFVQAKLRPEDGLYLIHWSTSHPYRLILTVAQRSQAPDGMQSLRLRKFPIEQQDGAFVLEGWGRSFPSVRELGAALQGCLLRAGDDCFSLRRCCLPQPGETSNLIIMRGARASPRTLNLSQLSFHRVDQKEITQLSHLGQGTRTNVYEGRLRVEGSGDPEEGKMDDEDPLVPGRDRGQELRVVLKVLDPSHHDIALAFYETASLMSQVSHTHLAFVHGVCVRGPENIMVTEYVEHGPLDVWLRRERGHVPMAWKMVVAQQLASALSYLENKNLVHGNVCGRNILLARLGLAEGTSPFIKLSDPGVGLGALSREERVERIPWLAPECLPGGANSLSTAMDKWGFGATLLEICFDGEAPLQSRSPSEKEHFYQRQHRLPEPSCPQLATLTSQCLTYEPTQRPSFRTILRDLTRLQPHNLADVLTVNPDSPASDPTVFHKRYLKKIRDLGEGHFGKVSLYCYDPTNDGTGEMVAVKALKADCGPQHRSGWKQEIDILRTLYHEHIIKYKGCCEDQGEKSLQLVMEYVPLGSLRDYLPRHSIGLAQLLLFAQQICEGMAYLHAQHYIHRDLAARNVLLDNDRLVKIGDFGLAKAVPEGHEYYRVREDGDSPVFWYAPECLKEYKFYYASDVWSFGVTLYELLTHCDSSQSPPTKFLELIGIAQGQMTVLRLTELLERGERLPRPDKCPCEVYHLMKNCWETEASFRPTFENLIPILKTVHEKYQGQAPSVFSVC
In the case of `NC(=O)c1ccc(Oc2nccc(-c3c(-c4ccc(F)cc4)ncn3C3CCNCC3)n2)cc1`, the inhibition (as a rule, the drop in the measured response relative to a control, in per cent) was -1.79%.
For the compound `Fc1ccc(-c2ncn(CCCN3CCOCC3)c2-c2ccncc2)cc1`, the inhibition is 1.6%.
With `COc1cccc(/C=N/Nc2ncnc3c2cnn3-c2cccc(OC)c2)c1`, the inhibition is -3.27%.
For `N#Cc1ccc(Oc2nccc(-c3c(-c4ccc(F)cc4)ncn3C3CCNCC3)n2)cc1`, the inhibition was -3.12%.
As for `COc1ccc(-c2ccc3c(NC(=O)C4CC4)n[nH]c3n2)cc1`, the inhibition came to 0.27%.
On to `O=C(Nc1n[nH]c2cc(-c3ccccc3)ccc12)C1CC1`, for which the inhibition is -4.71%.
`COC(=O)Nc1nc2ccc(Sc3ccc(NC(=O)Nc4cc(C(F)(F)F)ccc4F)cc3)cc2[nH]1`: the inhibition is -0.72%.
In the case of `CN(c1ccc(NC(=O)Nc2c(Cl)cccc2Cl)cc1)c1ccnc(Nc2cccc(CS(C)(=O)=O)c2)n1`, the inhibition was -2.98%.
In the case of `O=C1Nc2ccc(I)cc2C1=Cc1cc(Br)c(O)c(Br)c1`, the inhibition is -1.21%.
Consider `Clc1ccc(CNc2nccc(-c3cnn4ncccc34)n2)cc1`, for which the inhibition is -1.15%.
The same measure, in the same setting: with `C/C(Nc1ccc(S(N)(=O)=O)cc1)=C1/C(=O)Nc2ccccc21` the figure was 1.41%.
Turning to `CCc1nccc2c1nc(-c1nonc1N)n2CC`, the inhibition came out at 1.46%.
As to `NC(=O)c1cc(-c2ccncc2)cc(-c2ccccc2)c1N`, the inhibition is -3.77%.
As for `COc1cc(Nc2ncc(-c3ccccc3)o2)cc(OC)c1OC`, the inhibition is -2.24%.
As to `NS(=O)(=O)c1ccc(N/N=C2\C(=O)Nc3ccc(-c4cnco4)cc32)cc1`, the inhibition was -0.2%.
In the case of `COc1cc2ncn(-c3cc(OCCc4ccccc4)c(C(N)=O)s3)c2cc1OC`, the inhibition is -3.55%.
The same measure, in the same setting: with `Cc1nnc(-c2ccc(C)c(-c3ccc(C(=O)NCc4ccc(Cl)cc4)cc3)c2)o1` the figure was -6.26%.
Regarding `C#Cc1cccc(Nc2ncnc3ccc(OCCCCNCCS(C)(=O)=O)cc23)c1`, the inhibition was -6.6%.
In the case of `COc1cccc(-n2cnc3c(N/N=C/c4ccncc4)ncnc32)c1`, the inhibition turned out to be 3.07%.
In the case of `COc1ccc2cc(-c3c(-c4ccncc4)nc(-c4ccc(S(C)(=O)=O)cc4C)n3C)ccc2c1`, the inhibition was -5.17%.
For the compound `COc1ccc2ncn(-c3cc(O[C@H](C)c4ccccc4Cl)c(C(N)=O)s3)c2c1`, the inhibition was -5.25%.
Take `O=C1NC(=O)C(c2cccc(Cl)c2)=C1Nc1ccc(Cl)c(C(=O)O)c1`: the inhibition is -0.74%.
Consider `CN1CCN(CCCNc2nc3ccc(Oc4ccc(NC(=O)Nc5cc(C(F)(F)F)ccc5F)cc4)cc3[nH]2)CC1`, for which the inhibition was -2.82%.
Same read-out and setting: next, `C[C@@H](Oc1cc(-n2cnc3ccc(OC4CCN(C)CC4)cc32)sc1C(N)=O)c1ccccc1Cl`: -3.41%; `c1ccc(Oc2ccc(Nc3ncc(-c4ccccc4)o3)cc2)cc1`: -0.13%; `CN(C)CCCNc1nccc(-c2c(-c3ccc(F)cc3)nn3cc(C(F)(F)F)ccc23)n1`: -7.47%.
For `COc1cc2ncn(-c3cc(OCc4ccccc4C(F)(F)F)c(C(C)=O)s3)c2cc1OC`, the inhibition was -1.78%.
With `COc1ccc2cc(-c3c(-c4ccncc4)nc(-c4ccc([S+](C)[O-])cc4C)n3C)ccc2c1` (stereo not drawn), the inhibition is -1.86%.
`Fc1ccc(-c2ncn(C3CCNCC3)c2-c2ccnc(Oc3ccc4c(c3)OCO4)n2)cc1`: the inhibition was -2.53%.
Turning to `NC(=O)c1cc(-c2ccc(F)cc2)cc(-c2ccncc2)c1N`, the inhibition is -2.58%.
Regarding `CCC(=O)Nc1ccc(C)c(-c2ccc(C(=O)NCC3CC3)cc2)c1`, the inhibition is -2.17%.
Consider `c1ccc(-c2n[nH]cc2-c2ccnc(-c3ccc(OCCN4CCOCC4)cc3)c2)nc1`, for which the inhibition was determined as 4.24%.
Regarding `O=C(NCC1CC1)c1ccc(-c2cccc(C(=O)NC3CC3)c2)cc1`, the inhibition was -2.99%.
In the case of `NC(=O)Cc1ccccc1Oc1nccc(-c2c(-c3ccc(F)cc3)ncn2C2CCNCC2)n1`, the inhibition is -1.14%.

The next experiment has as its target T1, Dual specificity protein kinase TTK (Homo sapiens) (UniProt P33981).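 Note: reported figures are mean TTK inhibition at 1 µM.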
T1 sequence (whole entry): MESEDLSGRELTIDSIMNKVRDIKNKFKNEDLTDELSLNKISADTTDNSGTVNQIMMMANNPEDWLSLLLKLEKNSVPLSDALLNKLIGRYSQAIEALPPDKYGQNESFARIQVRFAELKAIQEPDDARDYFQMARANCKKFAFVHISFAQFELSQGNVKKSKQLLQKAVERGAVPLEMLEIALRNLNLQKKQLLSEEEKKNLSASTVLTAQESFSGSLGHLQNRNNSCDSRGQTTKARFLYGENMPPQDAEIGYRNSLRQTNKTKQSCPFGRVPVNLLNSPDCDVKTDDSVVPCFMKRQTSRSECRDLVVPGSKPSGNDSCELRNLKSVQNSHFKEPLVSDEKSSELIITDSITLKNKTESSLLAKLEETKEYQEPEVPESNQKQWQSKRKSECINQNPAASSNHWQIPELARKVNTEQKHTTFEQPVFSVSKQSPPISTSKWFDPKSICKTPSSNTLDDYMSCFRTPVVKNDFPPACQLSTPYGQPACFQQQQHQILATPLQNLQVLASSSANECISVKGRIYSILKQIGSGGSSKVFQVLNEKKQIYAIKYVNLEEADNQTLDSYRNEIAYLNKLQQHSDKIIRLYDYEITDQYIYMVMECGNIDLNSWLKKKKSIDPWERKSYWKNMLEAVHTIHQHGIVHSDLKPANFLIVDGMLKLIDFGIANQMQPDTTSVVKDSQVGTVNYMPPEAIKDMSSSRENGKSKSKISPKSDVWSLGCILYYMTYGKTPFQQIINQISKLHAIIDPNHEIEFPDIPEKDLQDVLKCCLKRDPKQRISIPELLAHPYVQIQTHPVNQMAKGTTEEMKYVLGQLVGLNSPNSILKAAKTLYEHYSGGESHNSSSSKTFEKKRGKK
The conditions noted are these: at 1 µM.
As to `NC(=O)c1ccc(Oc2nccc(-c3c(-c4ccc(F)cc4)ncn3C3CCNCC3)n2)cc1`, the inhibition was determined as 12.5%.
Still for that read-out and setting: next, `Fc1ccc(-c2ncn(CCCN3CCOCC3)c2-c2ccncc2)cc1`: 5.54%; `COc1cccc(/C=N/Nc2ncnc3c2cnn3-c2cccc(OC)c2)c1`: 9.42%.
Consider `N#Cc1ccc(Oc2nccc(-c3c(-c4ccc(F)cc4)ncn3C3CCNCC3)n2)cc1`, for which the inhibition is 8.89%.
As to `COc1ccc(-c2ccc3c(NC(=O)C4CC4)n[nH]c3n2)cc1`, the inhibition was 8.48%.
Take `O=C(Nc1n[nH]c2cc(-c3ccccc3)ccc12)C1CC1`: the inhibition came to 6.67%.
The same measure, in the same setting: next, `COC(=O)Nc1nc2ccc(Sc3ccc(NC(=O)Nc4cc(C(F)(F)F)ccc4F)cc3)cc2[nH]1`: 8.33%; `CN(c1ccc(NC(=O)Nc2c(Cl)cccc2Cl)cc1)c1ccnc(Nc2cccc(CS(C)(=O)=O)c2)n1`: 19.4%.
With `O=C1Nc2ccc(I)cc2C1=Cc1cc(Br)c(O)c(Br)c1`, the inhibition turned out to be 13.3%.
For `Clc1ccc(CNc2nccc(-c3cnn4ncccc34)n2)cc1`, the inhibition was 10.5%.
Consider `C/C(Nc1ccc(S(N)(=O)=O)cc1)=C1/C(=O)Nc2ccccc21`, for which the inhibition stood at 35.7%.
As to `CCc1nccc2c1nc(-c1nonc1N)n2CC`, the inhibition worked out at 2.94%.
For `NC(=O)c1cc(-c2ccncc2)cc(-c2ccccc2)c1N`, the inhibition came out at 10.8%.
For the compound `COc1cc(Nc2ncc(-c3ccccc3)o2)cc(OC)c1OC`, the inhibition is -1.01%.
Still for that read-out and setting: with `NS(=O)(=O)c1ccc(N/N=C2\C(=O)Nc3ccc(-c4cnco4)cc32)cc1` the figure was 52.8%; with `COc1cc2ncn(-c3cc(OCCc4ccccc4)c(C(N)=O)s3)c2cc1OC`, 6.73%.
Consider `Cc1nnc(-c2ccc(C)c(-c3ccc(C(=O)NCc4ccc(Cl)cc4)cc3)c2)o1`, for which the inhibition was -0.17%.
Take `C#Cc1cccc(Nc2ncnc3ccc(OCCCCNCCS(C)(=O)=O)cc23)c1`: the inhibition turned out to be 9.83%.
Turning to `COc1cccc(-n2cnc3c(N/N=C/c4ccncc4)ncnc32)c1`, the inhibition came to 5.77%.
For the compound `COc1ccc2cc(-c3c(-c4ccncc4)nc(-c4ccc(S(C)(=O)=O)cc4C)n3C)ccc2c1`, the inhibition was found to be 8.65%.
Take `COc1ccc2ncn(-c3cc(O[C@H](C)c4ccccc4Cl)c(C(N)=O)s3)c2c1`: the inhibition was 9.02%.
`O=C1NC(=O)C(c2cccc(Cl)c2)=C1Nc1ccc(Cl)c(C(=O)O)c1`: the inhibition is 9.31%.
With `CN1CCN(CCCNc2nc3ccc(Oc4ccc(NC(=O)Nc5cc(C(F)(F)F)ccc5F)cc4)cc3[nH]2)CC1`, the inhibition is 20.8%.
On to `C[C@@H](Oc1cc(-n2cnc3ccc(OC4CCN(C)CC4)cc32)sc1C(N)=O)c1ccccc1Cl`, for which the inhibition amounted to 8.91%.
For the compound `c1ccc(Oc2ccc(Nc3ncc(-c4ccccc4)o3)cc2)cc1`, the inhibition worked out at 5.67%.
In the case of `CN(C)CCCNc1nccc(-c2c(-c3ccc(F)cc3)nn3cc(C(F)(F)F)ccc23)n1`, the inhibition was 8.76%.
Same read-out and setting: next, `COc1cc2ncn(-c3cc(OCc4ccccc4C(F)(F)F)c(C(C)=O)s3)c2cc1OC`: 8.19%; `COc1ccc2cc(-c3c(-c4ccncc4)nc(-c4ccc([S+](C)[O-])cc4C)n3C)ccc2c1` (stereo not drawn): 1.61%; `Fc1ccc(-c2ncn(C3CCNCC3)c2-c2ccnc(Oc3ccc4c(c3)OCO4)n2)cc1`: 9.25%.
Consider `NC(=O)c1cc(-c2ccc(F)cc2)cc(-c2ccncc2)c1N`, for which the inhibition turned out to be 11.4%.
Turning to `CCC(=O)Nc1ccc(C)c(-c2ccc(C(=O)NCC3CC3)cc2)c1`, the inhibition is 8.22%.
Consider `c1ccc(-c2n[nH]cc2-c2ccnc(-c3ccc(OCCN4CCOCC4)cc3)c2)nc1`, for which the inhibition was determined as 0.86%.
As for `O=C(NCC1CC1)c1ccc(-c2cccc(C(=O)NC3CC3)c2)cc1`, the inhibition turned out to be 3.09%.
Turning to `NC(=O)Cc1ccccc1Oc1nccc(-c2c(-c3ccc(F)cc3)ncn2C2CCNCC2)n1`, the inhibition is 7.71%.
